This passage reports outcome and Potency results from PubChem BioAssay (Tox21).

Records with an inconclusive call do not appear. Activity calls are given as the source filed them. Unless noted, the call rests on the fitted dose curve; in most records, active means well fitted curve in the direction sought with a large enough effect in the repeat runs; inconclusive means weak or mixed curves; inactive means no such curve, though single readings can be large; an effect the other way counts as inactive or inconclusive.

Assay [1] in a line: qHTS assay to identify small molecule antagonists of the glucocorticoid receptor (GR) signaling pathway - cell viability counter screen (AID 720693). Further: nearly all actives have a fitted effect of over 55% in size. On the technique in general: In qHTS, concentration-response curves come from the screen itself.
Assay [2] can be described thus: qHTS assay for identifying genotoxic compounds that show differential cytotoxicity against isogenic chicken DT40 cell lines with known DNA damage response pathways - wild type cell line (AID 743012). Further: nearly all actives have a fitted effect of over 60% in size. Further: potency means the concentration at half of the fitted maximal effect. The gist of the method: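 Cytotoxicity in repair-proficient parental chicken DT40 cells serves as the comparator for Rad54/Ku70- and Rev3-deficient lines. Cells were exposed to compounds for 40 h at 37 C/5% CO2, and ATP-based luminescence (CellTiter-Glo) measured viability.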

Assay [3] can be described thus: qHTS assay for identifying genotoxic compounds that show differential cytotoxicity against isogenic chicken DT40 cell lines with known DNA damage response pathways - Rad54/Ku70 mutant cell line (AID 743015). Further: nearly all actives have a fitted effect of over 60% in size.
Assay [4] can be described thus: qHTS assay to identify small molecule antagonists of the androgen receptor (AR) signaling pathway - cell viability counter screen (AID 743033; further: nearly all actives have a fitted effect of over 45% in size).
Assay [5] is described as follows: qHTS assay to identify small molecule antagonists of the androgen receptor (AR) signaling pathway using the MDA cell line - cell viability counter screen (AID 743041; further: nearly all actives have a fitted effect of over 45% in size). The gist of the method: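 Using the breast carcinoma line MDA-kb2 AR-luc, test chemicals were co-incubated with R1881 for 16 h; CellTiter-Fluor reagent, added at 15.5 h, provided a fluorescence measure of live cells.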

The nature of assay [6]: qHTS assay to identify small molecule antagonists of the thyroid receptor (TR) signaling pathway - cell viability counter screen (AID 743064). Further: nearly all actives have a fitted effect of over 50% in size. The gist of the method:
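GH3.TRE-Luc cells, 4 h pre-plating; cpd + T3 1 nM final; 37 °C 23.5 h; CellTiter-Fluor 30 min; fluorescence read.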

The nature of assay [7]: qHTS assay for identifying genotoxic compounds that show differential cytotoxicity against isogenic chicken DT40 cell lines with known DNA damage response pathways - Rev3 mutant cell line (AID 743014). Further: nearly all actives have a fitted effect of over 55% in size. Further: potency means the concentration at half of the fitted maximal effect.
Assay [8] deals with Androgen receptor (Homo sapiens) (UniProt P10275). In words: qHTS assay to identify small molecule antagonists of the androgen receptor (AR) signaling pathway (AID 743035; active means well fitted inhibition curve with a large enough effect in the signal ratio in the repeat runs, not every such curve was filed as active; the % refers to the signal ratio). The gist of the method:
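Steps: seed AR-UAS-bla GripTite HEK293 cells, incubate 4 h at 37C; pin in test compound, then add agonist R1881; incubate 16 h at 37C; add LiveBLAzer B/G FRET substrate, 2 h at room temperature; read fluorescence.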

Assay [9] shares this target. In words: qHTS assay to identify small molecule agonists of the androgen receptor (AR) signaling pathway using the MDA cell line (AID 743040; further: nearly all actives have a fitted effect of over 20% in size). The gist of the method:
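Stable MMTV-luciferase reporter in MDA-kb2 cells; note the promoter carries GR as well as AR response elements. 16 h compound treatment, 37C, 0% CO2; ONE-Glo luminescence endpoint.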

Assay [10] shares this target. In words: qHTS assay to identify small molecule agonists of the androgen receptor (AR) signaling pathway (AID 743036; active means well fitted activation curve with a large enough effect in the signal ratio in the repeat runs, with a control signal flat, not every such curve was filed as active; the % refers to the signal ratio). The gist of the method:
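AR-bla HEK293 cells, 2,000/well; 4 h preincubation 37C/5% CO2; compound (DMSO) 16 h at 37C; LiveBLAzer B/G FRET substrate 2 h RT; fluorescence intensity read-out.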

Sequence of Androgen receptor (Homo sapiens) (P10275 whole entry, looked up): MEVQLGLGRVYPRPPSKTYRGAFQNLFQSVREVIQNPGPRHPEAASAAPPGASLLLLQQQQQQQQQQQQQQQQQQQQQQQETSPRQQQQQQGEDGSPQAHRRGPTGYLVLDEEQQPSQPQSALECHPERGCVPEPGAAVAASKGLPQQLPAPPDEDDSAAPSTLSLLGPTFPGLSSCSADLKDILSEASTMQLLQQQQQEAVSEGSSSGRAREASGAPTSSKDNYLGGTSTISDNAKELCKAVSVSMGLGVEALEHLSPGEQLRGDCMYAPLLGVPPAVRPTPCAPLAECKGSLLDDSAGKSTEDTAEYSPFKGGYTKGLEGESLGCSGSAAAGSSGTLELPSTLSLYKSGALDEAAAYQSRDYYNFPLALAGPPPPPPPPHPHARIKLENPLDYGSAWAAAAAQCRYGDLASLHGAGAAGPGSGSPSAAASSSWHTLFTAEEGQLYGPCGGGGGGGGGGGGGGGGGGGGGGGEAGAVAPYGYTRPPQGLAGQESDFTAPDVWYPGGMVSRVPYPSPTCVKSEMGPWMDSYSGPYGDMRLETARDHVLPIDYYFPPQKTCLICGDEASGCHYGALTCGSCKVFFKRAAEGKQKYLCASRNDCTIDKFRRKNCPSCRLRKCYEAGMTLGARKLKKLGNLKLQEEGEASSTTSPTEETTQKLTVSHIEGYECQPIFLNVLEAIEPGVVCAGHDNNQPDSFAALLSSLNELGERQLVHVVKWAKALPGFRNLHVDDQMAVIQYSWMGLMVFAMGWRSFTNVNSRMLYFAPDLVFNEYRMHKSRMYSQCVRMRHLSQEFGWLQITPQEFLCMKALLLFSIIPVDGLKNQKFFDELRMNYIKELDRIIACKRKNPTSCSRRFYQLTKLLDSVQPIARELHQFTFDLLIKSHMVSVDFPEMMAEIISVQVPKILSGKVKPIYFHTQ

In the case of `OCCCCCO`, the outcome in assay [1] and in [4] was inactive. Besides, the Potency entry in [2], in [3], in assay [5] and in assay [6] was “inactive” in each case.

Take `C[N+]12CCC(CC1)C(OC(=O)C(O)(c1ccccc1)c1ccccc1)C2` (stereo not drawn): the compound was called inactive in [1] and in assay [4]. Moreover, the Potency result in assay [2], in assay [3], in assay [5] and in assay [6] was “inactive” throughout.

As to `CC(C(=O)O)c1cccc(Oc2ccccc2)c1` (stereo not drawn), the result in [1] and in [4] was inactive. Also, the Potency entry in [2], in [3], in assay [5] and in [6] was “inactive” in each case.

With `C=CCCC(=O)O`, the compound was called inactive in [1] and in assay [4]. Moreover, the Potency entry in assay [2], in assay [3], in assay [5] and in assay [6] was “inactive” each time.

Take `CC[N+](C)(CC)CCOC(=O)C1c2ccccc2Oc2ccccc21`: the outcome in assay [1] and in assay [4] was inactive. The Potency result in [2], in assay [3], in assay [5] and in assay [6] was “inactive” in each case.

Turning to `CC(=O)NC(=O)c1ccccc1O`, the outcome in assay [1] and in [4] was inactive. Further, the Potency entry in assay [2], in [3], in assay [5] and in assay [6] was “inactive” in each case.

`CC(C)C(=O)OC(=O)C(C)C`: the outcome in assay [1] and in assay [4] was inactive. Besides, the Potency entry in assay [2], in [3], in assay [5] and in assay [6] was “inactive” in each case.

On to `C[C@H]1C[C@H]2[C@@H]3CCC4=CC(=O)C=C[C@]4(C)[C@H]3C(=O)C[C@]2(C)[C@@]1(O)C(=O)CO`, for which the call in assay [1] and in assay [4] was inactive. Further, the Potency entry in assay [2], in assay [3], in assay [5] and in assay [6] was “inactive” each time.

Regarding `CCN(CC#N)c1cccc(C)c1`, the outcome in assay [1] was inactive. In addition, the Potency entry in assay [2], in assay [7], in assay [3], in assay [5] and in assay [6] was “inactive” each time.

As to `CC(C)NNC(=O)c1ccncc1`, the compound was called inactive in assay [1] and in assay [4]. In addition, the Potency entry in assay [2], in [3], in assay [8], in [9] and in assay [6] was “inactive” throughout.

For `CC(C)COC(=O)c1ccc(N)cc1`, the call in [1] and in assay [4] was inactive. Besides, the Potency entry in assay [2], in assay [3] and in [5] was “inactive” each time.

On to `COC(=O)C1=C(C)NC(C)=C(C(=O)OC(C)C)C1c1cccc2nonc12` (stereo not drawn), for which the call in [1] and in assay [10] was inactive. Also, the Potency entry in [2], in [7], in assay [8], in assay [9], in assay [5] and in [6] was “inactive” each time.

Regarding `CCCCCCCC1CCCC1=O` (stereo not drawn), the outcome in assay [1], in assay [4] and in assay [10] was inactive. The Potency entry in assay [2], in assay [3], in [8], in assay [9], in assay [5] and in assay [6] was “inactive” in each case.

Take `Cc1cccc(C)c1NC(=O)CC12CCCN1CCC2`: the outcome in assay [1] was inactive. The Potency result in assay [2], in [7], in assay [3], in assay [5] and in [6] was “inactive” throughout.

In the case of `Cc1ccc(C(=O)Nc2ccc(S(=O)(=O)O)c3cc(S(=O)(=O)O)cc(S(=O)(=O)O)c23)cc1NC(=O)c1cccc(NC(=O)Nc2cccc(C(=O)Nc3cc(C(=O)Nc4ccc(S(=O)(=O)O)c5cc(S(=O)(=O)O)cc(S(=O)(=O)O)c45)ccc3C)c2)c1`, the compound was classed as inactive in assay [1] and in assay [4]. The Potency entry in [2], in [7], in [5] and in assay [6] was “inactive” each time.

As for `CCN[C@@H]1C[C@H](N)[C@@H](OC2OC(CN)=CCC2N)[C@H](O)[C@H]1O[C@H]1OC[C@](C)(O)[C@H](NC)[C@H]1O` (stereo partly drawn), the call in assay [1] and in assay [4] was inactive. For the same compound, the Potency entry in assay [2], in [3], in assay [5] and in assay [6] was “inactive” in each case.

Take `O=C(O)CC(C(=O)O)S(=O)(=O)O` (stereo not drawn): the result in assay [1] and in assay [4] was inactive. Further, the Potency in [2] is 68.6 µM (active); in assay [7] it was 61.1 µM (active). Moreover, the Potency result in assay [5] and in assay [6] was “inactive” throughout.

With `NO`, the call in assay [1] and in assay [4] was inactive. Moreover, the Potency entry in assay [2], in [3], in [5] and in assay [6] was “inactive” in each case.

Regarding `CCCOC(=O)CC`, the compound was called inactive in assay [1], in [4] and in assay [10]. The Potency entry in [2], in assay [3], in [8], in assay [9], in assay [5] and in assay [6] was “inactive” throughout.

Take `O=S(=O)(O)c1cc(O)c(O)c(S(=O)(=O)O)c1`: the compound was classed as inactive in assay [1], in [4] and in assay [10]. For the same compound, the Potency result in assay [2], in assay [3], in assay [8], in [9], in assay [5] and in [6] was “inactive” throughout.

Take `O=S(=O)(O)c1cccc(S(=O)(=O)O)c1`: the outcome in [1] and in assay [4] was inactive. Further, the Potency entry in assay [2], in assay [3], in assay [8], in [9], in assay [5] and in [6] was “inactive” in each case.

On to `CN1CC(=O)N/C1=N/C(=O)Nc1cccc(Cl)c1`, for which the outcome in [1] and in assay [4] was inactive. The Potency entry in [2], in assay [3], in [5] and in [6] was “inactive” in each case.

On to `CCCCCCC1CCC(=O)O1` (stereo not drawn), for which the result in [1] and in assay [4] was inactive. Moreover, the Potency entry in assay [7], in assay [3], in [5] and in assay [6] was “inactive” throughout.

As to `CN1[C@@H]2CC[C@H]1CC(OC(=O)C(O)c1ccccc1)C2` (stereo partly drawn), the compound was called inactive in assay [1] and in [4]. In addition, the Potency result in [2], in assay [3], in [5] and in assay [6] was “inactive” throughout.

Turning to `COc1cccc(OC)c1C(=O)N[C@@H]1C(=O)N2[C@@H]1SC(C)(C)[C@@H]2C(=O)O`, the result in assay [1] was inactive. Further, the Potency entry in [2], in assay [3] and in [5] was “inactive” in each case.

With `Cc1ccccc1N=C(N)N=C(N)N`, the outcome in [1] and in [4] was inactive. Moreover, the Potency entry in [7], in assay [3], in [5] and in assay [6] was “inactive” each time.

Regarding `C=COCC1CCC(COC=C)CC1` (stereo not drawn), the call in assay [1] and in assay [4] was inactive. Besides, the Potency entry in [2], in assay [5] and in assay [6] was “inactive” each time.

As to `CCN1CCOCC1`, the compound was classed as inactive in assay [1] and in assay [4]. The Potency entry in assay [2], in assay [3], in assay [5] and in assay [6] was “inactive” in each case.
